The record followed here is PubChem BioAssay (EPA / NIEHS).

Activity calls are given as the source filed them. The calls were made as follows: active = hit-call score of the fitted dose curve at least 0.9, where 1 is the maximum; inactive = score below 0.9.

Read-out in the assay: Intercellular Adhesion Molecule 1 (ICAM1), ICAM1 (gene 3383)
Kind of assay: LTEA_HepaRG_ICAM1: Life Technologies and Expression Analysis (LTEA) Assay for Intercellular Adhesion Molecule 1 (ICAM1) using HepaRG (AID 2283507). Conditions: mRNA level, 48 h; actives raise or lower the signal. The method, then:
LTEA_HepaRG is a cell based, multiplexed-readout assay that uses HepaRG, a human liver cell line, with measurements taken at 48 hours after chemical dosing on a 96-well plate.LTEA_HepaRG_ICAM1 is one of 102 assay component(s) measured in the LTEA HepaRG cell culture assay. It is a marker of Fibrosis.Data from the assay component LTEA_HepaRG_ICAM1 was analyzed into 1 endpoint. This assay endpoint, LTEA_HepaRG_ICAM1, was analyzed with bidirectional fitting relative to DMSO as the negative control and baseline of activity. Using a type of inducible reporter, measures of mRNA induction for gain or loss-of-signal activity can be used to understand regulation of transcription factor activity. To generalize the intended target to other relatable targets, this assay endpoint is annotated to the cell adhesion molecules intended target family, where the subfamily is Immunoglobulin CAM.
A total of 1060 chemcials from the ToxCast library were tested in eight-point concentration-response experiments. Cell culture and cytotoxicity assays were conducted at Thermo Fisher Scientific's Custom Services facility (Madison, WI). A single lot of human HepaRG cells (Thermo Fisher Scientific, Frederick, MD) was used for the cell culture experiments. 96-well format collagen type I coated plates of human HepaRG cells were prepared using established methods. Briefly, cryopreserved HepaRG cells were thawed, plated at a density of approximately 100,000 cells/well in HepaRG Thaw, Plate, and General Purpose media (HPRG770, Thermo Fisher Scientific), and incubated for 48 hours. 0.5% DMSO was selected as vehicle control to balance the requisite need of DMSO in HepaRG cultures to maintain differentiation (for example, baseline metabolism, proportions of hepatocytes vs. cholangiocytes), while enabling further hepatic receptor pathway activation (for example, PXR and CAR) in response to chemical exposure. 48 hours after plating, the culture medium was replaced with HepaRG Serum-Free Incudtion Media. Cells were exposed to each test chemical in duplicate and maintained in CO2 incubators for another 48 hours. Chemical plates were thawed to room temperature and 200x concentrations of treatment groups were prepared. 8-point conentration-reponse curves were made with the highest exposure at 100 uM, followed by half-log dilutions, all in 0.5% DMSO. Each test plate contained variouse controls, induction positive controls (1mM phenobarbital), cytotoxicity positive controls ([…] aflatoxin B1), vehicle controls (0.5% DMSO), and total lysis controls (0.5% DMSO). Cell morphology images were taken using an Essen IncuCyte FLR automated microscope, with six 96-well plates imaged in about 24 minutes. Images were captured and exported and JPEG files. Spent culture media was transfered to black-well plates for the LDH assay, and remaining media was sorted at -80 C for later use. Cells were treated with RLT buffer and frozen until shipped for gene expression analysis. Total RNA was isolated from the cell suspension in 75 uL of Buffer RLT (Qiagen, Germantown, MD 20874) by Quintiles/Expression Analysis (Durham, NC) using a custom isolation procedure. Total RNA from each plate well was transferred to a preamplification plate. Fluidigm's 96.96 Dynamic ArrayTM (Fluidigm, Amsterdam, the Netherlands) technology was used for gene expression analyses by quantitative reverse transcription polymerase chain reaction (qRT-PCR, performed by Quintiles/Expression Analysis, Durham, NC)89. Standard TaqManTM Assays (Applied Biosystems/ThermoFisher Scientific, Foster City, CA) were used to assess the expression of 93 genes selected based on their selectivity and sensitivity to important hepatic receptors known to be modulated by environmental chemicals; importance in human hepatocyte functionality; and hepatotoxicity. […]
For the molecule `Oc1cc(Cl)c(Cl)cc1Cl`, the result was inactive.
The same measure, in the same setting: the result for `Cc1cc(C)cc(C)c1` reads “inactive”; that for `CC(C)O.CC(C)O.OCCN(CCO)CCO.OCCN(CCO)CCO.[Ti]`, “inactive”.
On the same count and under the same terms, in the case of `CC(C)(C)c1ccccc1O` it was “inactive”; in that of `Clc1cccc(Cl)c1Cl`, “inactive”; in that of `CCCCCCCCCCCCc1cccc(S(=O)(=O)O)c1`, “inactive”.
As for `O=C(O)C1(c2ccc3c(c2)OC[C@H](Cc2ccc(-c4ccccc4)cc2)[C@H]3O)CCCC1`, the concentration at half-maximal activity (AC50) was 64.4 µM (active).
As to `COc1ccccc1N`, the outcome was inactive.
On the same count and under the same terms, the result for `CN(C)C(=S)S` reads “inactive”; that for `OCCN(CCO)CCO`, “inactive”; that for `O=C(N[C@H]1CN2CCC1CC2)c1ccc2c(c1)OCCO2`, “inactive”.
On to `N#Cc1cccnc1`, for which the molecule was classed as inactive.
On the same count and under the same terms, the result for `Clc1cccc(Cl)c1` reads “inactive”.
With `Oc1c(Cl)cc(Cl)cc1Cl`, the molecule was classed as inactive.

One may read the AC50 as the midpoint of the concentration-response curve, whichever way the signal moves.
